# “And” between values parts separate entries of the source, which are not always exact repeats. Equal entries are not always repeated. A number with no mark means an inactive call. Results filed as inconclusive are left out. Entries that show only a call come without a potency. The source made the active and inactive calls. Unless noted, calls come from the whole dose curve; as a rule, active = well fitted curve in the direction sought with a large enough effect; inconclusive = small, poorly fitted or top-dose-only effect, or another doubt; inactive = no such curve, though single readings can be large; an effect the other way counts as inactive or inconclusive.
# What was measured:
# [1] = qHTS for compounds that reverse cellular toxicity of Amyloid beta (A-beta) peptide in yeast: LOPAC Validation Assay (AID 720559)
# How it was run: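 OD600 growth readout after 48 hr at 30 C; A-beta-toxic yeast plus pinned compounds in medium. Normalization: DMSO = negative, equimolar FeCl3 + clioquinol = positive.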
# [2] = qHTS for Activators of Parkin Expression: LOPAC Validation Assay (NLuc Reporter) (AID 720572)
# How it was run: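 Compound effects on Parkin promoter activity were measured as NanoLuc luminescence after 24 h at 37 C. The neuronal reporter line also carried FLuc, which was read first. LOPAC compounds were tested at 7 concentrations, with normalization to DMSO (0%) and positive control (100%).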
# [3] = qHTS for Activators of Parkin Expression: LOPAC Validation Assay (FLuc Reporter) (AID 720573)
# How it was run: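 FLuc luminescence read-out from a neuronal line expressing a Parkin-promoter-driven coincidence reporter. Cells treated 24 h at 37 C, 5% CO2 with compounds at 7 concentrations; signal increase normalized to DMSO and positive control.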
# [4] = molecular target: Arylsulfatase A (Homo sapiens) (UniProt P15289); assay: qHTS screen for enhancers of Arylsulfatase A (ASA1): LOPAC Validation Assay (AID 720538); note: potency is the fitted concentration of half-maximal effect
# How it was run: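 Read-out: fluorescence at Ex=525/Em=598 nm after 1N NaOH final stop. Patient fibroblasts carrying ASA-I179S had 48h compound exposure, then 14h room-temperature pNCS hydrolysis (0.5mM final) in lysis buffer. Signal increase = enhanced activity.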
# [5] = qHTS assay for small molecule agonists of the antioxidant response element (ARE) signaling pathway measured by Nrf2-dependant transcriptional activity - cell viability counter screen (AID 720653; active = well fitted curve in the direction sought with a large enough effect in the repeat runs; an effect the other way counts as inactive or inconclusive; note: potency is the fitted concentration of half-maximal effect); settings: ARE-bla HepG2 viability, CellTiter-Glo ATP luminescence, 16 h; max response: active compounds read low
# How it was run: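 Cytotoxicity counter screen: intracellular ATP quantified by CellTiter-Glo luminescence in the same ARE-bla HepG2 plates, after 16 h compound exposure and a 2 h beta-lactamase substrate step.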
# [6] = qHTS assay for small molecule agonists of the antioxidant response element (ARE) signaling pathway measured by Nrf2-dependant transcriptional activity (AID 720636; active = well fitted curve in the direction sought with a large enough effect in the repeat runs; an effect the other way counts as inactive or inconclusive; note: potency is the fitted concentration of half-maximal effect)
# How it was run: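 ARE-luc HepG2 cells carrying an Nrf2-responsive luciferase reporter were plated in medium with 1% dialyzed FBS, left 6 hr at 37 C to attach, then exposed to compound for 16 hr. Luciferase luminescence was read after ONE-Glo addition.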
# [7] = qHTS assay for small molecule antagonists of the retinoid-related orphan receptor gamma (ROR-gamma) signaling pathway - cell viability counter screen (AID 720652; active = well fitted curve in the direction sought with a large enough effect in the repeat runs; an effect the other way counts as inactive or inconclusive;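 note: CHO reporter cells with doxycycline-induced ROR-gamma expression; series mostly up to about 92 µM; compound exposure lasted 16 hr before ATP read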)
# How it was run: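 Cytotoxicity counter screen: intracellular ATP (CellTiter-Glo luminescence) measured in the doxycycline-induced CHO RORE-luciferase reporter line after 16 hr compound exposure at 37 C, 5% CO2.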
# Chain of Arylsulfatase A (Homo sapiens) (P15289 whole entry, looked up): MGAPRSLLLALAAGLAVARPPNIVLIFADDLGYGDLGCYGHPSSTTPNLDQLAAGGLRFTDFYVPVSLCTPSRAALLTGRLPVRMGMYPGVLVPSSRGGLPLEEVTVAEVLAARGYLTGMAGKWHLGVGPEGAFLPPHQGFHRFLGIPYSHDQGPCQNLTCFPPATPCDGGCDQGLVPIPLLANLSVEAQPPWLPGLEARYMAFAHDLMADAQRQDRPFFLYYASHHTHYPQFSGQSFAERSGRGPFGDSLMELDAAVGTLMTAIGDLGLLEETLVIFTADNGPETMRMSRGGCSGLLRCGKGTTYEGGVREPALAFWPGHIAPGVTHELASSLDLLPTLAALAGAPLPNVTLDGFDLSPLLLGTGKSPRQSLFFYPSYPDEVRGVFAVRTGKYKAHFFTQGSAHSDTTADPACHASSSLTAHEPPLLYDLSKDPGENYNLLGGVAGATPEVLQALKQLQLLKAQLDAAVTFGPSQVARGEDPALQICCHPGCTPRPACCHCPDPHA
compound,measurement,setting,value
O=C1NC(=O)C(c2ccccc2[N+](=O)[O-])=C1Nc1ccc(O)c(Cl)c1,outcome,[1],inactive
same,outcome,[2],inactive
same,Potency,[3],inactive
Nc1nc(N)c(N=O)c(OCC2CCCCC2)n1,Potency,[4],inactive
same,outcome,[1],inactive
same,outcome,[2],inactive
same,Potency,[3],inactive
NCCCCNCCCN,Potency,[4],inactive
same,outcome,[1],inactive
same,outcome,[2],inactive
same,Potency,[3],inactive
COc1cc2c(cc1OC)C1CC(=O)C(CC(C)C)CN1CC2 (centres undefined),outcome,[1],inactive
same,outcome,[2],inactive
same,Potency,[3],inactive
N[C@@H](Cc1cc(I)c(Oc2cc(I)c(O)c(I)c2)c(I)c1)C(=O)O,max response,[5],-2.98%
COc1cc2nc(N3CCN(C(=O)C4CCCO4)CC3)nc(N)c2cc1OC (centres undefined),outcome,[1],inactive
same,outcome,[2],inactive
same,Potency,[3],inactive
C[C@H](Cc1ccc(O)c(O)c1)[C@@H](C)Cc1ccc(O)c(O)c1,outcome,[1],inactive
same,Potency,[3],inactive
CCc1nc(N)nc(N)c1-c1ccc(Cl)cc1,Potency,[6],inactive
same,outcome,[7],inactive
same,Potency,[5],11.2 µM (active)
Nc1nc(OCc2ccccc2)c2[nH]cnc2n1,outcome,[1],inactive
same,outcome,[2],inactive
same,Potency,[3],inactive
Cc1cc(O)c2c(c1)C(=O)c1cc(O)cc(O)c1C2=O,outcome,[1],inactive
same,outcome,[2],inactive
same,Potency,[3],inactive
same,outcome,[7],inactive
Cc1c(OCC(F)(F)F)ccnc1CS(=O)c1nc2ccccc2[nH]1 (centres undefined),Potency,[4],inactive
same,outcome,[2],inactive
NC(=NCc1ccccc1)NC(=O)c1nc(Cl)c(N)nc1N,outcome,[1],inactive
same,outcome,[2],inactive
same,Potency,[3],inactive
O=c1c(O)c(-c2ccc(O)cc2O)oc2cc(O)cc(O)c12,Potency,[4],inactive
same,outcome,[1],inactive
same,outcome,[2],inactive
same,Potency,[3],inactive
same,Potency,[6],inactive
same,max response,[5],6.53%
CC(=O)N1CCN(c2ccc(OC[C@H]3CO[C@](Cn4ccnc4)(c4ccc(Cl)cc4Cl)O3)cc2)CC1,Potency,[4],inactive
same,outcome,[2],inactive
same,Potency,[3],inactive
same,Potency,[6],inactive
same,max response,[5],-20.7%
COc1cc(OC)c(C(=O)CCCN2CCCC2)c(OC)c1,Potency,[6],inactive
same,max response,[5],-3.27%
O=c1c(O)c(-c2cc(O)c(O)c(O)c2)oc2cc(O)cc(O)c12,outcome,[1],inactive
same,outcome,[2],inactive
same,Potency,[3],inactive
CNC[C@H](O)c1ccc(O)c(O)c1,outcome,[1],inactive
same,outcome,[2],inactive
same,Potency,[3],inactive
same,Potency,[6],inactive
same,max response,[5],4.44%
O=c1ccc2ccc(O)c(O)c2o1,Potency,[4],inactive
same,outcome,[1],inactive
same,outcome,[2],inactive
same,Potency,[3],inactive
CN(C)c1ccc2nc3ccc(=[N+](C)C)cc-3sc2c1,Potency,[5],10 µM (active)
COc1ccccc1N1CCN(CCN(C(=O)C2CCCCC2)c2ccccn2)CC1,Potency,[4],inactive
same,outcome,[1],inactive
same,outcome,[2],inactive
same,Potency,[3],inactive
O=C(CCc1ccc(O)cc1)c1c(O)cc(O)cc1O,Potency,[4],2.69 µM (active)
same,outcome,[1],inactive
same,outcome,[2],inactive
same,Potency,[3],inactive
CC(=O)Nc1ccc(O)cc1,Potency,[6],inactive
same,outcome,[7],inactive
same,max response,[5],-1.61% and -10.9%
COc1c2occc2cc2ccc(=O)oc12,max response,[5],-6.22% and 0.264%
CC1(C)NC(=O)N(c2ccc([N+](=O)[O-])c(C(F)(F)F)c2)C1=O,outcome,[1],inactive
same,outcome,[2],inactive
same,Potency,[3],inactive
same,Potency,[6],inactive
same,max response,[5],-27.8%
CCCCC(CC)COC(=O)C(C#N)=C(c1ccccc1)c1ccccc1 (centres undefined),Potency,[6],inactive
same,max response,[5],-8.35%
CC(=O)O[C@H]1C(=O)[C@@]2(C)C([C@H](OC(=O)c3ccccc3)[C@]3(O)C[C@H](OC(=O)[C@H](O)[C@@H](NC(=O)c4ccccc4)c4ccccc4)C(C)=C1C3(C)C)[C@]1(OC(C)=O)CO[C@@H]1C[C@@H]2O (some centres undefined),Potency,[4],inactive
same,outcome,[1],inactive
same,outcome,[2],inactive
same,Potency,[3],inactive
Oc1ccc2ccccc2c1SSc1c(O)ccc2ccccc12,outcome,[1],inactive
same,outcome,[2],inactive
same,Potency,[3],inactive
CCN(CC)C(=S)SSC(=S)N(CC)CC,Potency,[4],inactive
same,outcome,[1],inactive
same,Potency,[6],27.3 µM (active)
O=C1c2c(O)cc(O)cc2OC(c2ccc(O)c(O)c2)C1O (centres undefined),outcome,[1],inactive
same,outcome,[2],inactive
same,Potency,[3],inactive
COc1ccc2cc([C@H](C)C(=O)O)ccc2c1,Potency,[4],inactive
same,outcome,[1],inactive
same,outcome,[2],inactive
same,Potency,[3],inactive
Nc1ccn([C@@H]2O[C@H](CO)[C@@H](O)C2O)c(=O)n1 (some centres undefined),Potency,[4],inactive
same,outcome,[1],inactive
same,outcome,[2],inactive
same,Potency,[3],inactive
Nc1ccc(S(N)(=O)=O)cc1,Potency,[6],inactive
same,outcome,[7],inactive
same,max response,[5],0.534%
